In PubChem BioAssay (Tox21):
Inconclusive results are not listed. Activity calls are given as the source filed them. Unless noted, the call rests on the fitted dose curve; in most records, active means well fitted curve in the direction sought with a large enough effect in the repeat runs; inconclusive means weak or mixed curves; inactive means no such curve, though single readings can be large; an effect the other way counts as inactive or inconclusive.

Tests used:
[1] = qHTS assay to identify aromatase inhibitors - cell viability counter screen (AID 743084);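 further: cells stimulated with testosterone during compound exposure; nearly all actives have a fitted effect of over 55% in size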
[2] = qHTS assay to identify small molecule that activate the aryl hydrocarbon receptor (AhR) signaling pathway - cell viability counter screen (AID 743086);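 further: HepG2 liver cells carrying the AhR DRE luciferase reporter; series mostly up to about 70 µM; nearly all actives have a fitted effect of over 45% in size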
Summary of the method: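 HepG2-AhR-luc (HG2L7.5c1) cells, 4000/well, were preincubated 5 h at 37C, exposed to compound in qHTS format for 24 hr at 37C, then given CellTiter-Fluor for 30 min; viability was read as fluorescence in the reporter wells.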

[3] = qHTS assay to identify small molecule antagonists of the peroxisome proliferator-activated receptor gamma (PPARg) signaling pathway - cell viability counter screen (AID 743194); further: nearly all actives have a fitted effect of over 55% in size
Summary of the method: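 PPARg-UAS-bla HEK293H cells were plated, rested 5 h at 37 C, then treated with compounds plus rosiglitazone (50 nM final) for 17 h at 37 C; viability was then read by CellTiter-Glo luminescence after 30 min at room temperature.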

[4] = qHTS assay for small molecule agonists of the antioxidant response element (ARE) signaling pathway - cell viability counter screen (AID 743203; calls by dose curve; further: nearly all actives have a fitted effect of over 55% in size)
Summary of the method: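 Viability counter screen: CellTiter-Glo luminescence, read after 30 min at room temperature, in ARE-bla HepG2 wells. Compound exposure lasted 16 h at 37C/5% CO2, following a 5 h pre-incubation of the cells after plating.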

[5] = qHTS assay for small molecule activators of the heat shock response signaling pathway - cell viability counter screen (AID 743209); further: nearly all actives have a fitted effect of over 50% in size
Summary of the method: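 Cytotoxicity counter screen run in the same wells as the heat-shock bla reporter assay: HeLa HSE-bla cells, 5 h compound exposure at 37 C, viability read by CellTiter-Glo luminescence.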

[6] = qHTS assay for small molecule activators of the heat shock response signaling pathway (AID 743210; active means well fitted activation curve with a large enough effect in the signal ratio in the repeat runs, with a control signal flat, not every such curve was filed as active; the % refers to the signal ratio; further: series mostly up to about 63 µM)
Summary of the method: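 Heat shock element–beta-lactamase HeLa reporter cells; qHTS with compounds for 5 h at 37 C; detection by FRET substrate fluorescence after 2.5 h at RT.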

[7] = biological target: Bile acid receptor (Homo sapiens) (UniProt Q96RI1); test: qHTS assay to identify small molecule antagonists of the farnesoid-X-receptor (FXR) signaling pathway (AID 743217; active means well fitted inhibition curve with a large enough effect in the signal ratio in the repeat runs, not every such curve was filed as active; the % refers to the signal ratio)
Summary of the method: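 Antagonist mode: chenodeoxycholic acid at 50 uM final stimulates a UAS-driven beta-lactamase reporter in HEK 293T FXR-bla cells during 16 h, 37C compound exposure. Read-out is FRET substrate fluorescence after 2 h at room temperature.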

[8] = qHTS assay to identify small molecule agonists of the farnesoid-X-receptor (FXR) signaling pathway - cell viability counter screen (AID 743218); further: nearly all actives have a fitted effect of over 45% in size
Summary of the method: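 Viability counter screen in the same wells: CellTiter-Glo luminescence, 30 min room-temperature incubation, measured after the beta-lactamase read. Cells were GeneBLAzer FXR-UAS-bla HEK 293T, compound-treated 16 h at 37C.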

[9] = biological target: Bile acid receptor (Homo sapiens) (UniProt Q96RI1); test: qHTS assay to identify small molecule agonists of the farnesoid-X-receptor (FXR) signaling pathway (AID 743220; active means well fitted activation curve with a large enough effect in the signal ratio in the repeat runs, not every such curve was filed as active; the % refers to the signal ratio)
Summary of the method: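 FXR-UAS-bla HEK 293T cells carrying a UAS-driven beta-lactamase reporter were plated for 5 h at 37C/5% CO2, then exposed to DMSO-dissolved Tox21 10K compounds for 16 h at 37C. A LiveBLAzer B/G FRET substrate was loaded for 2 h at room temperature before fluorescence reading.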

[10] = qHTS assay to identify small molecule antagonists of the farnesoid-X-receptor (FXR) signaling pathway - cell viability counter screen (AID 743221; active means well fitted cell-killing curve with a large enough effect in the repeat runs, not every such curve was filed as active; further: nearly all actives have a fitted effect of over 50% in size)
Summary of the method: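 Multiplexed counter screen: viability of FXR-bla HEK 293T cells under agonist stimulation by chenodeoxycholic acid (50 uM, final) and test compound for 16 h at 37 C, measured by CellTiter-Glo luminescence in the reporter wells.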

[11] = biological target: Vitamin D3 receptor (Homo sapiens) (UniProt P11473); test: qHTS assay to identify small molecule agonists of the vitamin D receptor (VDR) signaling pathway (AID 743222; calls by dose curve)
Summary of the method: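 Agonist mode, beta-lactamase reporter: fluorescence from LiveBLAzer B/G FRET substrate (2 h, room temperature) read after 16 h compound treatment at 37 C of VDR-bla cells, which were pre-incubated 4 h after seeding.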

[12] = biological target: Vitamin D3 receptor (Homo sapiens) (UniProt P11473); test: qHTS assay to identify small molecule antagonists of the vitamin D receptor (VDR) signaling pathway (AID 743223; active means well fitted inhibition curve with a large enough effect in the signal ratio in the repeat runs, not every such curve was filed as active; the % refers to the signal ratio)
Summary of the method: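 Cells carrying a VDR-driven beta-lactamase reporter (VDR-bla) were co-treated with compound and 3 nM final 1alpha,25-dihydroxyvitamin D3 for 16 h at 37C; reporter activity was measured as FRET substrate fluorescence after 2 h at room temperature.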

[13] = biological target: Peroxisome proliferator-activated receptor gamma (Homo sapiens) (UniProt P37231); test: qHTS assay to identify small molecule agonists of the peroxisome proliferator-activated receptor gamma (PPARg) signaling pathway (AID 743094; active means well fitted activation curve with a large enough effect in the signal ratio in the repeat runs, not every such curve was filed as active; the % refers to the signal ratio)
Summary of the method: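 Agonist activity was taken from a beta-lactamase reporter (FRET substrate, 1 h at room temperature) in HEK293H cells carrying a PPARg UAS-bla construct. Compounds in DMSO were incubated 17 h at 37C after a 5 h cell pre-incubation.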

[14] = qHTS assay for small molecule agonists of the antioxidant response element (ARE) signaling pathway (AID 743202; active means well fitted activation curve with a large enough effect in the signal ratio in the repeat runs, not every such curve was filed as active; the % refers to the signal ratio)
Summary of the method: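 Following a 16 h, 37 C exposure of reporter HepG2 cells (ARE-driven beta-lactamase, 2,000 cells/well) to compounds, FRET substrate was applied for 2 h at room temperature and fluorescence intensity recorded.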

[15] = qHTS assay to identify small molecule agonists of the peroxisome proliferator-activated receptor delta (PPARd) signaling pathway - cell viability counter screen (AID 743211); further: nearly all actives have a fitted effect of over 55% in size
Summary of the method: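 Counter screen for cytotoxicity run in parallel with the PPARd reporter screen. Beta-lactamase reporter HEK293H cells exposed to compounds 17 h; ATP-based CellTiter-Glo luminescence quantified viability.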

[16] = biological target: Peroxisome proliferator-activated receptor delta (Homo sapiens) (UniProt Q03181); test: qHTS assay to identify small molecule agonists of the peroxisome proliferator-activated receptor delta (PPARd) signaling pathway (AID 743212; calls by dose curve)
Summary of the method: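 Beta-lactamase reporter read by fluorescence (LiveBLAzer B/G FRET, 2 h, room temperature). Test agents, in DMSO, incubated at 37 C with PPARd-bla HEK293H cells.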

[17] = qHTS assay to identify small molecule antagonists of the peroxisome proliferator-activated receptor delta (PPARd) signaling pathway - cell viability counter screen (AID 743213); further: nearly all actives have a fitted effect of over 50% in size
Summary of the method: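 HEK293H PPARd UAS-bla cells, 5 h pre-incubation, compound + L165041 300 nM final, 17 h 37 C; B/G FRET substrate 2 h RT; then CellTiter-Glo 30 min RT, luminescence.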

[18] = biological target: Peroxisome proliferator-activated receptor delta (Homo sapiens) (UniProt Q03181); test: qHTS assay to identify small molecule antagonists of the peroxisome proliferator-activated receptor delta (PPARd) signaling pathway (AID 743215; active means well fitted inhibition curve with a large enough effect in the signal ratio in the repeat runs, not every such curve was filed as active; the % refers to the signal ratio;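 further: cells stimulated with agonist L165041 at 300 nM final during compound exposure; series mostly up to about 62 µM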)
Summary of the method: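 Agonist L165041 (300 nM final) added with compound to PPARd-bla HEK293H UAS-bla reporter cells; 17 h incubation at 37 C. Read-out: LiveBLAzer FRET substrate, 2 h at room temperature, fluorescence intensity.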

[19] = biological target: Peroxisome proliferator-activated receptor gamma (Homo sapiens) (UniProt P37231); test: qHTS assay to identify small molecule antagonists of the peroxisome proliferator-activated receptor gamma (PPARg) signaling pathway (AID 743191; calls by dose curve; further: series mostly up to about 63 µM; nearly all actives have a fitted effect of over 30% in size)
Summary of the method: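 GeneBLAzer PPARg UAS-bla HEK293H cells carrying a UAS-driven beta-lactamase reporter were plated at 3000 cells/well, preincubated 5 h at 37C, then given compound for 17 h at 37C; LiveBLAzer B/G FRET substrate was read after 1 h at room temperature.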

Measured: Potency

Sequence of Peroxisome proliferator-activated receptor gamma (Homo sapiens) (P37231 whole entry, looked up): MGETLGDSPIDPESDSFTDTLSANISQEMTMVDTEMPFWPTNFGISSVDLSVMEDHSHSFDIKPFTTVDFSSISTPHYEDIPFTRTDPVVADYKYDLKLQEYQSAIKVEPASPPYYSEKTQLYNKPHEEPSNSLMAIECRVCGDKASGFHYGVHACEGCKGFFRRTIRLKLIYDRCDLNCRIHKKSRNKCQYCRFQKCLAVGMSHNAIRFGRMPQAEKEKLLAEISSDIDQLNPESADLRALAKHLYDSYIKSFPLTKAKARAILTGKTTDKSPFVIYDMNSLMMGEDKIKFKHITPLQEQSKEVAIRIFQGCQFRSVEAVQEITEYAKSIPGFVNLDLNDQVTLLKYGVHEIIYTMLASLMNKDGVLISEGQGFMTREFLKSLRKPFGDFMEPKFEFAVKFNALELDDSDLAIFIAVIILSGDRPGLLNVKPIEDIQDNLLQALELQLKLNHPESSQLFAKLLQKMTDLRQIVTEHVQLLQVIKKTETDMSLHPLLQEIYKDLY
Sequence of Vitamin D3 receptor (Homo sapiens) (P11473 whole entry, looked up): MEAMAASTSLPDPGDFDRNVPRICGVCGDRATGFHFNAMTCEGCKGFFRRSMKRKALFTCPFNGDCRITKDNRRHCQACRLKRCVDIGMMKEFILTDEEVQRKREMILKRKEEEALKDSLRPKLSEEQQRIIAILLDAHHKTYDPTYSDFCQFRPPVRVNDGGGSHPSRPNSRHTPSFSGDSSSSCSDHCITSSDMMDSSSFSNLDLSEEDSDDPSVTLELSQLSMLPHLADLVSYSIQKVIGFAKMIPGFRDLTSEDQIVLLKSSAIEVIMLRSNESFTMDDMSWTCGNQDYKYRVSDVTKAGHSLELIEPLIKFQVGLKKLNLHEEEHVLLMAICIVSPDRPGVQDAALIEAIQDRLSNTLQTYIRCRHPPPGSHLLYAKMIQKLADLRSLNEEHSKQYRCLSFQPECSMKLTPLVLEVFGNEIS
Sequence of Peroxisome proliferator-activated receptor delta (Homo sapiens) (Q03181 whole entry, looked up): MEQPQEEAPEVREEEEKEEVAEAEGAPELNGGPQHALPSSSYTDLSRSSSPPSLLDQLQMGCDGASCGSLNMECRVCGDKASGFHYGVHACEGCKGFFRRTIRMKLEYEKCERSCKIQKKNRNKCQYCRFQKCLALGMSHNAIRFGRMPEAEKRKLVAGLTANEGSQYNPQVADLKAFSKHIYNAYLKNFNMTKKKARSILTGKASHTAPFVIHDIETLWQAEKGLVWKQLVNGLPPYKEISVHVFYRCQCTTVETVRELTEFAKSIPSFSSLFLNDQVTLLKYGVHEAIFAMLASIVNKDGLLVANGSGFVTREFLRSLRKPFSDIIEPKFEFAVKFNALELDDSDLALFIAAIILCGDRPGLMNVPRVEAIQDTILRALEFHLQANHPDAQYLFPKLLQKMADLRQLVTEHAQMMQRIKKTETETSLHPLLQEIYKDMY
Sequence of Bile acid receptor (Homo sapiens) (Q96RI1 whole entry, looked up): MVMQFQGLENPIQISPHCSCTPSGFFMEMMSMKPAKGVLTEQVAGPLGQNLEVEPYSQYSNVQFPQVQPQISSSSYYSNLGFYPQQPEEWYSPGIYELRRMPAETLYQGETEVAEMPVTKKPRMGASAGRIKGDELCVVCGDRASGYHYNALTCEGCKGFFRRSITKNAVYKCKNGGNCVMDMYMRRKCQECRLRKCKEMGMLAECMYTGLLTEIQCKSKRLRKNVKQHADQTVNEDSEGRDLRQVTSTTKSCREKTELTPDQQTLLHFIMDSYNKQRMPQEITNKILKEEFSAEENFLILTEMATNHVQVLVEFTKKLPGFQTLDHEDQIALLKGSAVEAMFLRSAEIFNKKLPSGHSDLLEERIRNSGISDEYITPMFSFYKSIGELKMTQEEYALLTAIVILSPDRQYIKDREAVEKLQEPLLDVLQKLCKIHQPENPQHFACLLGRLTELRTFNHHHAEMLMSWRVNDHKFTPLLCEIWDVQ

CC(C)NC[C@@H](O)COc1cccc2ccccc12
inactive: [1] | [2] | [3] | [4] | [5] | [6] | [7] | [8] | [9] | [10] | [11] | [12]

Cc1ccc(C(C)C)cc1O
inactive: [1] | [2] | [13] | [14] | [4] | [5] | [6] | [15] | [8] | [10] | [11]

Cc1nc(-c2ccccn2)ncc1C(=O)Nn1cc(C)c2cc(F)ccc21
inactive: [1] | [2] | [3] | [4] | [5] | [6] | [16] | [17] | [7] | [8] | [10] | [12]

CCCCCCCOC(=O)CCC
inactive: [1] | [2] | [3] | [4] | [5] | [6] | [15] | [16] | [18] | [8] | [10] | [11]

OCc1ccccc1O
inactive: [1] | [2] | [3] | [4] | [5] | [6] | [15] | [7] | [8] | [10] | [11] | [12]

CCOC(=O)c1ccccc1O
inactive: [1] | [2] | [3] | [4] | [5] | [6] | [15] | [17] | [18] | [8] | [10] | [12]

CC(C)C1=CC2=CC[C@@H]3[C@](C)(CCC[C@@]3(C)C(=O)O)[C@H]2CC1
inactive: [1] | [2] | [13] | [3] | [4] | [5] | [15] | [12]

CCOC(=O)[C@H](CCc1ccccc1)N[C@@H](C)C(=O)N1Cc2cc(OC)c(OC)cc2C[C@H]1C(=O)O
inactive: [1] | [2] | [19] | [3] | [4] | [5] | [6] | [15] | [16] | [17] | [18] | [8] | [11]

O=C1CCCc2ccccc21
inactive: [1] | [2] | [3] | [14] | [4] | [5] | [6] | [16] | [17] | [18] | [8] | [10] | [11] | [12]

CC(C)OC(C)C
inactive: [1] | [2] | [19] | [3] | [4] | [5] | [6] | [15] | [16] | [17] | [18] | [8] | [10] | [12]

CCOC(=O)C(Br)c1ccccc1 (stereo unspecified)
inactive: [1] | [2] | [13] | [3] | [4] | [5] | [6] | [15] | [17] | [18] | [8] | [10] | [11]

CCCCN1C[C@H](O)[C@@H](O)[C@H](O)[C@H]1CO
inactive: [1] | [2] | [13] | [3] | [14] | [4] | [5] | [6] | [15] | [17] | [18] | [10] | [11] | [12]

O=C1CCC(C2CCCCC2)CC1
inactive: [1] | [2] | [13] | [4] | [5] | [6] | [15] | [16] | [17] | [18] | [7] | [9] | [10] | [11]

O=c1oc2c(O)c(O)cc3c(=O)oc4c(O)c(O)cc1c4c23
inactive: [1] | [2] | [3] | [4] | [5] | [6] | [15] | [17] | [7] | [8] | [9] | [10] | [11] | [12]

CC(C)C[C@H](NC(=O)OCC1c2ccccc2-c2ccccc21)C(=O)O
inactive: [1] | [2] | [4] | [5] | [6] | [15] | [16] | [17] | [7] | [8] | [9] | [10]

Oc1ccccc1F
inactive: [1] | [2] | [3] | [14] | [4] | [5] | [6] | [15] | [7] | [8] | [9] | [10] | [11] | [12]

C1CCOC1
inactive: [1] | [2] | [3] | [14] | [4] | [5] | [6] | [15] | [17] | [7] | [8] | [9] | [11] | [12]

C=O
inactive: [1] | [2] | [3] | [14] | [4] | [5] | [6] | [15] | [17] | [8] | [11] | [12]

FC(F)(F)C(Cl)(Cl)Cl
inactive: [1] | [2] | [19] | [3] | [14] | [4] | [5] | [6] | [16] | [17] | [18] | [7] | [8] | [9] | [10] | [11]

Cc1c(N)cccc1N
inactive: [1] | [2] | [4] | [5] | [6] | [15] | [16] | [17] | [18] | [8] | [10] | [11] | [12]
